19 compounds from PubChem BioAssay AID624331 (National Center for Advancing Translational Sciences (NCATS), 2012) can be followed below.

SMILES strings stand for the structures. Results filed as inconclusive are left out. Active and inactive are the calls of the source. Calls come from the whole dose curve; as a rule, active = well fitted activation curve with a large enough effect; inconclusive = small, poorly fitted or top-dose-only effect; inactive = no such curve, though single readings can be large or run the other way.

This experiment in a line: qHTS assay for re-activators of p53 using a Luc reporter: Hit Validation with no p53 Expressed. Note: 0% is about no effect. Particulars: p53-null cells, luciferase reporter counter-screen; series mostly up to 46.1 µM; activity change, positive = activation: at the top concentration. In outline:
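Counter-screen of primary hits in a cell line not transfected with p53, in Opti-MEM with 10% FBS; compounds at several concentrations (10 mM stock, 1:5; top 46.1 µM in well), 24 h at 37 deg C, 5% CO2. Luminescence read after 10 min with Amplite reagent.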
In the case of `CC(=O)N1CCN(C(=O)COC(=O)COc2c(C)cc(C)cc2C)CC1`, the “activity change, positive = activation” value was 34.5% (inactive).

For `COc1ccc2oc(C(=O)Nc3nc(C)cs3)c(C)c2c1`, the “activity change, positive = activation” value is 11.4% (inactive). `CCOC(=O)C(C(C)=O)C(c1ccc(OC)cc1)C(C(C)=O)C(=O)OCC` (centres undefined): the “activity change, positive = activation” value was -8.98% (inactive). As for `O=C(Nc1ccc2c(c1)CCC2)c1ccccc1`, the figure is 24.9% (inactive); as for `CCN(CC)c1ccc2cc(-c3nc4ccccc4n3C)c(=O)oc2c1`, 1.98% (inactive); as for `CCOC(=O)c1csc(Nc2nc3ccc(F)cc3s2)n1`, 16.4% (inactive). Regarding `CCc1ccc(N=c2c([N+](=O)[O-])nn(-c3ccccc3)n2O)cc1`, the “activity change, positive = activation” value is -0.218% (inactive).

In the case of `O=C(NCCC1=CCCCC1)c1ccc(F)c(S(=O)(=O)N2CCOCC2)c1`, the “activity change, positive = activation” value was 13.5% (inactive). Take `OCc1cc(Br)ccc1OCc1nc2ccccc2s1`: the “activity change, positive = activation” value was 32.1% (inactive). With `Cc1ccsc1/C=N/Nc1nc2ccccc2[nH]1`, the “activity change, positive = activation” value is 50.1% (inactive). Regarding `Cn1c(Cc2cccs2)nnc1SCc1nc2ccccc2[nH]1`, the “activity change, positive = activation” value is -33.8% (inactive). Consider `Cn1c(-c2ncc(F)cc2F)cc2onc(-c3c(F)cccc3Cl)c2c1=O`, for which the “activity change, positive = activation” value was 66.8% (inactive). `CN(C)/C=N/c1cnc(C(=O)c2ccc(Cl)cc2)n1C`: the “activity change, positive = activation” value was 33.5% (inactive). Take `CCOCC(=O)Nc1nc2ccc(OCC)cc2s1`: the “activity change, positive = activation” value is 16.9% (inactive).

For the compound `COC(=O)c1ccc(-c2nc(-c3cccs3)no2)cc1`, the “activity change, positive = activation” value is -36% (inactive). For the compound `Cc1ccc(C(=O)c2c3ccc([N+](=O)[O-])cc3[n+]([O-])n2CCCN)cc1`, the “activity change, positive = activation” value was -18% (inactive). Consider `COc1ccc2[nH]c(=O)c3c(c2c1)OC(C)(C)C=C3`, for which the “activity change, positive = activation” value was -65.7% (inactive). Consider `Cc1ccc(NC(=O)COc2ccc3c(c2)OCO3)c(Cl)c1`, for which the “activity change, positive = activation” value is 14.4% (inactive).

On to `CCOC(=O)N(Cc1ccccc1)C(C(=O)O)C(C(=O)O)N(Cc1ccccc1)C(=O)OCC` (centres undefined), for which the “activity change, positive = activation” value was -32.1% (inactive).
